# Measured values: the supplement of paper PMC8728848
# The full list was thinned out, with the strongest signals kept by preference.
# B1: OGAN (protein)
# chain: MVQKESQATLEERESELSSNPAASAGASLEPPAAPAPGEDNPAGAGGAAVAGAAGGARRFLCGVVEGFYGRPWVMEQRKELFRRLQKWELNTYLYAPKDDYKHRMFWREMYSVEEAEQLMTLISAAREYEIEFIYAISPGLDITFSNPKEVSTLKRKLDQVSQFGCRSFALLFNDIDHNMCAADKEVFSSFAHAQVSITNEIYQYLGEPETFLFCPTEYCGTFCYPNVSQSPYLRTVGEKLLPGIEVLWTGPKVVSKEIPVESIEEVSKIIKRAPVIWDNIHANDYDQKRLFLGPYKGRSTELIPRLKGVLTNPNCEFEANYVAIHTLATWYKSNMNGVRKDVVMTDSEDSTVSIQIKLENEGSDEDIETDVLYSPQMALKLALTEWLQEFGVPHQY
# Tests used:
# Experiment in all cases: glycan array binding signal (z-score within array); higher = stronger binding
# Conditions in all cases: glycan notation: IUPAC condensed, linker removed
# [1] = target: Gal3S6S(b1-4)GlcNAc
# Procedure, shortened: (§1)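 The Consortium for Functional Glycomics database supplied 3228 glycan arrays, of which those lacking an available protein sequence were dropped. The binding signal, a within-array Z-score, was averaged across arrays of the same protein sequence and across linkers. Negative scores can be read as non-binding.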
# [2] = target: Glc(a1-4)Glc(a1-4)Glc(a1-4)Glc
# Procedure, shortened: as §1
# [3] = target: GlcA3S(b1-3)Gal(b1-4)GlcNAc(b1-2)Man
# Procedure, shortened: as §1
# [4] = target: GlcNAc(a1-3)Gal(b1-4)GlcNAc
# Procedure, shortened: as §1
# [5] = target: GlcNAc(a1-4)Gal(b1-4)GlcNAc(b1-3)Gal(b1-4)GlcNAc(b1-3)Gal(b1-4)GlcNAc
# Procedure, shortened: as §1
# [6] = target: GlcNAc(a1-4)Gal(b1-4)GlcNAc(b1-3)Gal(b1-4)[Fuc(a1-3)]GlcNAc(b1-3)Gal(b1-4)[Fuc(a1-3)]GlcNAc
# Procedure, shortened: as §1
# [7] = target: GlcNAc(b1-2)Man(a1-3)[GlcNAc(b1-4)][GlcNAc(b1-2)Man(a1-6)]Man(b1-4)GlcNAc(b1-4)[Fuc(a1-6)]GlcNAc
# Procedure, shortened: as §1
# [8] = target: GlcNAc(b1-3)Gal(b1-3)GalNAc
# Procedure, shortened: as §1
# [9] = target: GlcNAc(b1-3)Gal(b1-4)GlcNAc
# Procedure, shortened: as §1
# [10] = target: GlcNAc(b1-3)Gal(b1-4)GlcNAc(b1-2)Man(a1-3)[GlcNAc(b1-3)Gal(b1-4)GlcNAc(b1-2)Man(a1-6)]Man(b1-4)GlcNAc(b1-4)GlcNAc
# Procedure, shortened: as §1
# [11] = target: GlcNAc(b1-3)Gal(b1-4)GlcNAc(b1-3)Gal(b1-4)GlcNAc
# Procedure, shortened: as §1
# [12] = target: GlcNAc(b1-3)Gal(b1-4)GlcNAc(b1-3)Gal(b1-4)GlcNAc(b1-3)Gal(b1-4)GlcNAc(b1-3)Gal(b1-4)GlcNAc(b1-2)[GlcNAc(b1-3)Gal(b1-4)GlcNAc(b1-3)Gal(b1-4)GlcNAc(b1-3)Gal(b1-4)GlcNAc(b1-3)Gal(b1-4)GlcNAc(b1-6)]Man(a1-6)[GlcNAc(b1-3)Gal(b1-4)GlcNAc(b1-3)Gal(b1-4)GlcNAc(b1-3)Gal(b1-4)GlcNAc(b1-3)Gal(b1-4)GlcNAc(b1-2)Man(a1-3)]Man(b1-4)GlcNAc(b1-4)[Fuc(a1-6)]GlcNAc
# Procedure, shortened: as §1
# [13] = target: GlcNAc(b1-3)Gal(b1-4)GlcNAc(b1-6)[GlcNAc(b1-3)Gal(b1-3)]GalNAc
# Procedure, shortened: as §1
# [14] = target: GlcNAc(b1-3)[GlcNAc(b1-4)][GlcNAc(b1-6)]GlcNAc
# Procedure, shortened: as §1
# [15] = target: Kdn(a2-3)Gal(b1-4)Glc
# Procedure, shortened: as §1
# [16] = target: Man(a1-2)Man(a1-3)Man
# Procedure, shortened: as §1
# [17] = target: Man(a1-2)Man(a1-3)[Man(a1-2)Man(a1-6)]Man(a1-6)[Man(a1-2)Man(a1-2)Man(a1-3)]Man(b1-4)GlcNAc(b1-4)GlcNAc
# Procedure, shortened: as §1
# [18] = target: MurNAc(b1-4)GlcNAc
# Procedure, shortened: as §1
# [19] = target: Neu5Ac(a2-3)Gal(b1-3)GalNAc(b1-3)Gal(a1-4)Gal(b1-4)Glc
# Procedure, shortened: as §1
# [20] = target: Neu5Ac(a2-3)Gal(b1-3)GalNAc(b1-4)[Neu5Ac(a2-8)Neu5Ac(a2-3)]Gal(b1-4)Glc
# Procedure, shortened: as §1
# [21] = target: Neu5Ac(a2-3)Gal(b1-4)GlcNAc(b1-2)Man(a1-3)[Neu5Ac(a2-6)Gal(b1-4)GlcNAc(b1-2)Man(a1-6)]Man(b1-4)GlcNAc(b1-4)GlcNAc
# Procedure, shortened: as §1
# [22] = target: Neu5Ac(a2-3)Gal(b1-4)GlcNAc(b1-3)GalNAc
# Procedure, shortened: as §1
# [23] = target: Neu5Ac(a2-3)Gal(b1-4)[Fuc(a1-3)]GlcNAc(b1-3)Gal
# Procedure, shortened: as §1
# [24] = target: Neu5Ac(a2-6)Gal(b1-4)GlcNAc(b1-2)Man(a1-3)[Gal(b1-4)GlcNAc(b1-2)Man(a1-6)]Man(b1-4)GlcNAc(b1-4)GlcNAc
# Procedure, shortened: as §1
# [25] = target: Neu5Ac(a2-6)Gal(b1-4)GlcNAc(b1-2)Man(a1-3)[GlcNAc(b1-4)][Neu5Ac(a2-6)Gal(b1-4)GlcNAc(b1-2)Man(a1-6)]Man(b1-4)GlcNAc(b1-4)GlcNAc
# Procedure, shortened: as §1
# [26] = target: Neu5Ac(a2-6)Gal(b1-4)GlcNAc(b1-3)Gal(b1-4)GlcNAc(b1-3)Gal(b1-4)GlcNAc(b1-2)Man(a1-3)[Neu5Ac(a2-6)Gal(b1-4)GlcNAc(b1-3)Gal(b1-4)GlcNAc(b1-3)Gal(b1-4)GlcNAc(b1-2)Man(a1-6)]GalNAc
# Procedure, shortened: as §1
# [27] = target: Neu5Ac(a2-6)Gal(b1-4)GlcNAc6S
# Procedure, shortened: as §1
# [28] = target: Neu5Ac(a2-8)Neu5Ac(a2-3)[Gal(b1-3)GalNAc(b1-4)]Gal(b1-4)Glc
# Procedure, shortened: as §1
# [29] = target: Neu5Gc(a2-6)Gal(b1-4)GlcNAc
# Procedure, shortened: as §1
# [30] = target: Neu5Gc(b2-6)Gal(b1-4)GlcNAc
# Procedure, shortened: as §1
binder,measurement,setting,value
B1,glycan array binding signal (z-score),[1],-0.035
same,glycan array binding signal (z-score),[2],0.06
same,glycan array binding signal (z-score),[3],-0.022
same,glycan array binding signal (z-score),[4],-0.068
same,glycan array binding signal (z-score),[5],-0.058
same,glycan array binding signal (z-score),[6],-0.057
same,glycan array binding signal (z-score),[7],-0.074
same,glycan array binding signal (z-score),[8],-0.035
same,glycan array binding signal (z-score),[9],-0.063
same,glycan array binding signal (z-score),[10],-0.058
same,glycan array binding signal (z-score),[11],-0.055
same,glycan array binding signal (z-score),[12],0.044
same,glycan array binding signal (z-score),[13],-0.052
same,glycan array binding signal (z-score),[14],-0.047
same,glycan array binding signal (z-score),[15],-0.059
same,glycan array binding signal (z-score),[16],-0.01
same,glycan array binding signal (z-score),[17],-0.036
same,glycan array binding signal (z-score),[18],-0.024
same,glycan array binding signal (z-score),[19],-0.065
same,glycan array binding signal (z-score),[20],-0.051
same,glycan array binding signal (z-score),[21],-0.048
same,glycan array binding signal (z-score),[22],-0.082
same,glycan array binding signal (z-score),[23],-0.094
same,glycan array binding signal (z-score),[24],-0.055
same,glycan array binding signal (z-score),[25],-0.034
same,glycan array binding signal (z-score),[26],0.039
same,glycan array binding signal (z-score),[27],-0.052
same,glycan array binding signal (z-score),[28],-0.052
same,glycan array binding signal (z-score),[29],-0.071
same,glycan array binding signal (z-score),[30],-0.021
